Results on 30 compounds are retold here after PubChem BioAssay (NCATS).

Experiment [1] can be described thus: Quantitative highthroughput screen to assess conditional lethalithy of NOMO1 cells grown in Human Plasma-Like Medium with dialyzed fetal bovine serum (HPLM+ds) (AID 1963878). Further: nearly all actives have a fitted effect of over 35% in size. Further: potency means the concentration at half of the fitted maximal effect.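 On viability: 100% = DMSO wells and 0% = empty wells on each plate.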 A digest of the protocol: (§1)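 Each medium arm—HPLM with 10% dialyzed FBS, or RPMI1640 with 5 mM glucose and 10% untreated or dialyzed FBS—was screened against an 11-point, 3-fold compound titration for 48 h at 37 °C, with CellTiter-Glo luminescence as endpoint.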

The nature of experiment [2]: Quantitative highthroughput screen to assess conditional lethalithy of SEM cells grown in Human Plasma-Like Medium with dialyzed fetal bovine serum (HPLM+ds) (AID 1963882). Further: nearly all actives have a fitted effect of over 35% in size. Further: potency means the concentration at half of the fitted maximal effect. On viability: series mostly up to about 46 µM. A digest of the protocol: as §1
Experiment [3] in a line: Cellular viability qHTS for adrenocortical cancer (ACC) cell line NCI-H295R (AID 1963990).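 Further: 0% = DMSO only wells and -100% = full killing with cytotoxic reference compound; nearly all actives have a fitted effect of over 60% in size.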 Put shortly: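 CellTiter-Glo ATP luminescence, read 48 h after compound addition, measured viability of NCI-H295R adrenocortical cells grown serum-free with ITS. Final concentrations spanned up to 46 uM. Data normalized to DMSO and doxorubicin, fitted for IC50 and maximal response.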
(Quantitative high-throughput screening tests each substance at several concentrations.)

Experiment [4] is described as follows: Quantitative highthroughput screen to assess conditional lethalithy of NOMO1 cells grown in RPMI1640 with dialyzed fetal bovine serum (RPMI+ds) (AID 1963877). Further: nearly all actives have a fitted effect of over 30% in size. Further: potency means the concentration at half of the fitted maximal effect.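 On viability: series mostly up to about 46 µM; 100% = DMSO control wells and 0% = empty wells.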 Put shortly: as §1
Experiment [5] in a line: Quantitative highthroughput screen to assess conditional lethalithy of SEM cells grown in RPMI1640 with dialyzed fetal bovine serum (RPMI+ds) (AID 1963884). Further: nearly all actives have a fitted effect of over 35% in size. Further: potency means the concentration at half of the fitted maximal effect.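 On viability: series mostly up to about 46 µM; 100% = DMSO control wells and 0% = empty wells without cells.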 Put shortly:
as §1

A short description of experiment [6]: Quantitative highthroughput screen to assess conditional lethalithy of P12 Ichikawa cells grown in RPMI1640 with dialyzed fetal bovine serum (RPMI+ds) (AID 1963880). Further: nearly all actives have a fitted effect of over 35% in size. Further: potency means the concentration at half of the fitted maximal effect.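 On viability: 100% = DMSO wells and 0% = empty wells on each plate.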 The note with it: Potency: P12-Ichikawa viability. Put shortly: as §1
A short description of experiment [7]: Quantitative highthroughput screen to assess conditional lethalithy of P12 Ichikawa cells grown in RPMI1640 with untreated serum (RPMI+s) (AID 1963881). Further: nearly all actives have a fitted effect of over 35% in size. Further: potency means the concentration at half of the fitted maximal effect.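 On viability: series mostly up to about 46 µM; 100% = DMSO wells and 0% = empty wells without cells.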 The note with it: Potency: viability. Put shortly:
as §1

The nature of experiment [8]: Quantitative highthroughput screen to assess conditional lethalithy of SEM cells grown in RPMI1640 with unreated serum (RPMI+s) (AID 1963883). Further: nearly all actives have a fitted effect of over 35% in size. Further: potency means the concentration at half of the fitted maximal effect.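 On viability: 100% = DMSO wells and 0% = empty wells without cells.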 A digest of the protocol:
as §1

The nature of experiment [9]: Quantitative highthroughput screen to assess conditional lethalithy of P12 Ichikawa cells grown in Human Plasma-Like Medium with dialyzed fetal bovine serum (HPLM+ds) (AID 1963879). Further: nearly all actives have a fitted effect of over 35% in size. Further: potency means the concentration at half of the fitted maximal effect. On viability: series mostly up to about 46 µM. The note with it: Potency: viability. A digest of the protocol: as §1
A short description of experiment [10]: Cellular viability qHTS for adrenocortical cancer (ACC) cell line SW-13 (AID 1963989). Further: nearly all actives have a fitted effect of over 65% in size. Further: potency means the concentration at half of the fitted maximal effect.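 On activity (max response): cells grown in serum-free medium with ITS supplement; on the % scale 0 is the no-effect control and ±100 the full control effect.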 The conditions noted are these: SW-13 ACC cells viability, CellTiter-Glo, 48 h; activity (max response): hits give low values. A digest of the protocol: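 Viability was read as CellTiter-Glo luminescence after 48 h compound treatment (up to 46 uM final) of SW-13 cells grown serum-free; titration curves were fit with a four-parameter logistic model to give IC50 and efficacy.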

Results filed as inconclusive are left out. Unmarked numbers belong to inactive results. Activity calls are given as the source filed them. The call rests on the fitted dose curve; in most records, active means well fitted curve in the direction sought with a large enough effect; inconclusive means small, poorly fitted or top-dose-only effect, or another doubt; inactive means no such curve, though single readings can be large; an effect the other way counts as inactive or inconclusive.

On to `c1ccc2c(CN3CCNCC3)cccc2c1`, for which the Potency entry in experiment [1], in [2] and in experiment [3] was “inactive” throughout.

As to `COc1cccc2c1[C@]13CCN(CC4CC4)[C@H](C2)[C@]1(OC)CCC(=O)C3`, the Potency entry in [4] and in experiment [5] was “inactive” each time.

With `CC(=O)OCC1=C(C(=O)O)N2C(=O)[C@@H](N)[C@@H]2SC1`, the figures for the Potency in [6] and in experiment [7] were 2.35 µM (active) and 1.48 µM (active), respectively. Besides, the Potency result in [5] is “inactive”.

As for `C=C[C@@H]1CN2CCC1C[C@@H]2[C@@H](O)c1ccnc2ccccc12` (stereo partly specified), the Potency entry in experiment [4], in [7] and in experiment [2] was “inactive” in each case. For the same compound, in experiment [8], the Potency is 16.6 µM (active).

As to `O=C1CCC[C@@H]2[C@H]3CCCN4CCC[C@@H](CN12)[C@@H]34`, the Potency result in experiment [6] and in [5] was “inactive” throughout.

Regarding `CC(=O)N(C)c1cccc(-c2ccnc3c(C(=O)c4cccs4)cnn23)c1`, the Potency result in experiment [1], in experiment [9] and in experiment [7] was “inactive” each time.

`CC=C(C)C(=O)N[C@@H](c1ccccc1)[C@@H](O)C(=O)O[C@H]1C[C@@]2(O)[C@@H](OC(=O)c3ccccc3)[C@@H]3[C@]4(OC(C)=O)CO[C@@H]4C[C@H](O)[C@@]3(C)C(=O)[C@H](OC(C)=O)C(=C1C)C2(C)C`: the Potency result in [1] is “inactive”.

Consider `CC(=O)O[C@@]12CO[C@H]1C[C@H](O)[C@@]1(C)C(=O)[C@H](O)C3=C(C)[C@@H](O)C[C@@](O)([C@@H](OC(=O)c4ccccc4)[C@@H]21)C3(C)C`, for which the Potency in experiment [4] was 13.2 µM (active); in experiment [7], 9.35 µM (active).

`C[C@]12CC[C@H]3[C@@H](CCC4=CC(=O)CC[C@@H]43)[C@@H]1CC[C@@H]2OC(=O)CCc1ccccc1`: the activity (max response) in experiment [10] is -0.27%.

For the compound `CC(CC(C#N)(c1ccccc1)c1ccccc1)N(C)C` (stereo unspecified), in [10], the activity (max response) was -32%.

`S=C(SSC(=S)N1CCCCC1)N1CCCCC1`: the activity (max response) in [10] was -0.757%.

Take `NC1CC1c1ccccc1` (stereo unspecified): the Potency result in [9], in [2] and in experiment [5] was “inactive” each time.

On to `CC=C(C)C(=O)O[C@H]1C(C)=C2[C@@H]3OC(=O)[C@@](C)(O)[C@@]3(O)[C@@H](OC(=O)CCC)C[C@](C)(OC(C)=O)[C@@H]2[C@@H]1OC(=O)CCCCCCC`, for which the Potency is 0.0662 µM (active) in [1] and 0.0332 µM (active) in experiment [5].

Consider `CC[C@H]1C=CC=CC[C@@H](C)[C@H](O)[C@@](C)(O)C(=O)[C@@H](C)[C@H](O)[C@@H](C)C(=O)[C@@H](C)[C@H](O)[C@@H](C)C=CC(=O)O[C@@H]2[C@@H](C)[C@H](CC1)O[C@]1(CC[C@H](C)[C@H](C[C@@H](C)O)O1)[C@H]2C`, for which the Potency in experiment [4] was 4.69 µM (active); in [6], 5.26 µM (active); in experiment [5], 4.69 µM (active).

Turning to `Cc1sc2c(c1C)C(c1ccc(Cl)cc1)=NC(CC(N)=O)c1nnc(C)n1-2` (stereo unspecified), the activity (max response) in experiment [10] was -21.6%.

Consider `COc1ccc2c(c1)CN(C)CC2c1ccc(Cl)c(Cl)c1` (stereo unspecified), for which the Potency in [1] was 3.32 µM (active). In addition, the Potency entry in [9] and in experiment [7] was “inactive” throughout.

With `COc1ccc2c(c[n+](C)c3c4cc5c(cc4ccc23)OCO5)c1OC`, the Potency was 20.9 µM (active) in experiment [1]; 14.8 µM (active) in experiment [6]; 11.8 µM (active) in [7]; 14.8 µM (active) in [2]; 9.35 µM (active) in experiment [5].

For `Cc1ccccc1-n1c(Cn2ncc3c(N)ncnc32)nc2cccc(C)c2c1=O`, the Potency in [4] is 0.833 µM (active). Further, the Potency result in [2], in experiment [8] and in experiment [5] was “inactive” throughout. Further, the activity (max response) in [10] is 2.46%.

Turning to `CC1=C2C[C@@H]3[C@@H](CC=C4C[C@@H](O)CC[C@@]43C)[C@@H]2CC[C@]12O[C@H]1C[C@H](C)CN[C@H]1[C@H]2C`, in [1], the Potency result is “inactive”.

For `CC(C)[C@]12O[C@@H]1[C@@H]1O[C@]13[C@]1(O[C@H]1C[C@@H]1C4=C(CC[C@@]13C)C(=O)OC4)[C@H]2O`, the Potency in [1], in experiment [9], in experiment [2] and in [5] was 0.0012 µM (active) in each case.

For `C[C@]12CC[C@H]3[C@@H](CCC4=CC(=O)CC[C@@H]43)[C@@H]1CC[C@@H]2OC(=O)CCC1CCCCC1`, the activity (max response) in experiment [10] was -4.2%.

With `C[C@@H]1CC[C@@]2(OC1)O[C@H]1C[C@H]3[C@@H]4CC=C5C[C@@H](O[C@@H]6O[C@H](CO)[C@@H](O[C@@H]7O[C@@H](C)[C@H](O)[C@@H](O)[C@@H]7O)[C@H](O)[C@@H]6O[C@@H]6O[C@@H](C)[C@H](O)[C@@H](O)[C@@H]6O)CC[C@]5(C)[C@@H]4CC[C@]3(C)[C@@H]1[C@H]2C`, the Potency in [4] is 23.5 µM (active); in experiment [9] it was 26.4 µM (active); in experiment [5] it was 14.8 µM (active).

Consider `COC1=CC(C)=C[C@@H](C)[C@@H](O)[C@@H](C)CC(C)=CC=C[C@H](OC)[C@H]([C@@H](C)[C@@H](O)[C@H](C)[C@@]2(O)C[C@@H](O)[C@H](C)[C@@H](C(C)C)O2)OC1=O`, for which the Potency is 0.0743 µM (active) in experiment [4] and 0.0662 µM (active) in experiment [6].

Consider `CO[C@H]1CCC(O[C@H]2C[C@H]([C@]3(C)CC[C@]4(C[C@H](O)[C@@H](C)[C@@H]([C@@H](C)C=C(C)C(=O)[C@H](C)C[C@H](C)C(=O)O)O4)O3)O[C@]3(O[C@@H]([C@H]4O[C@@](O)(CO)[C@H](C)C[C@H]4C)C[C@H]3C)[C@H]2C)O[C@H]1C` (stereo partly specified), for which the Potency in experiment [9] was 3.72 µM (active); in [8], 1.87 µM (active); in experiment [5], 1.32 µM (active).

For `C[C@@H]1CC[C@H]2[C@@H](C)C(=O)O[C@@H]3O[C@@]4(C)CC[C@H]1[C@]32OO4`, the Potency entry in experiment [1], in experiment [8] and in experiment [5] was “inactive” in each case.

`CC[C@]1(O)CC[C@H]2[C@@H]3CCC4=CCCC[C@@H]4[C@H]3CC[C@@]21C`: the Potency in experiment [10] was 3.66 µM (active).

For the compound `COC1(CS(=O)c2ccccc2)CCN(CCc2c[nH]c3ccc(F)cc23)CC1` (stereo unspecified), the Potency in experiment [1] is 26.4 µM (active). The Potency entry in experiment [8] and in [5] was “inactive” in each case. In experiment [10], the activity (max response) is -19.4%.

For the compound `C[C@@H]1[C@@H](C(=O)C[C@H]2O[C@@H]3O[C@]4(C)CC[C@@H]5[C@H](C)CC[C@@H]([C@H]2C)[C@@]35OO4)O[C@@H]2O[C@]3(C)CC[C@H]4[C@H](C)CC[C@@H]1[C@@]24OO3`, the values for the Potency in experiment [6], in [7] and in experiment [5] were 16.6 µM (active), 23.5 µM (active) and 23.5 µM (active), respectively.

`CC(C)N[C@@H]1CCn2c(=O)[nH]c3cccc(c32)[C@@H]1O`: the Potency result in experiment [9] and in experiment [2] was “inactive” each time.

Turning to `C[C@]12CC[C@@H]3[C@@H](CCC4=CC(=O)CC[C@@H]43)[C@@H]1CC[C@@H]2OC(=O)CCc1ccccc1`, the Potency entry in experiment [2], in [8] and in experiment [3] was “inactive” throughout. In addition, the activity (max response) in experiment [10] is -2.06%.
